hgDAF12 agonist – H. glycines DAF-12 receptor agonists, primary screen, cell-based, luminescence, HEK293, GAL4 fusion, UAS-luciferase; HEK293 GAL4-hgDAF12 UAS-luciferase reporter, agonist luminescence; normalized to butyrate control; 370,000 tested, 1.8% active; Nuclear hormone receptor DAF-12 (Heterodera glycines), GAL4 fusion; activation, % at 6.8 µM;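 active = activation above a cutoff set at the mean of all screened compounds plus 3 SD, cut at about 10% in these data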
hcDAF12 agonist – H. contortus DAF-12 nuclear receptor activators, primary screen, cell-based, luminescence, HEK293, lit1-tk-luc reporter | HEK293 hcDAF-12 lit1-tk-luc reporter; 0% DMSO, 100% Δ7-dafachronic acid | activation, % at 6.8 µM | 370,000 tested, 1.4% active;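 active = activation above the mean of all tested compounds plus 3 SD, cut at about 5.5% in these data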
DAX1 inh-1 – DAX1 (NR0B1) inhibitors on StAR promoter, primary screen, cell-based, luminescence, SF-1 (NR5A1), full-length DAX-1; HEK293T StAR-luciferase reporter, SF-1/DAX-1 repression relief; inhibition, % at 6.8 µM; 370,000 tested, 1.1% active; AID 652010, 2013;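 active = inhibition above the mean over all tested compounds plus 3 SD, cut at about 3.6% in these data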;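 also: higher inhibition means more luminescence from relief of DAX-1 repression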
DAX1 inh-2 – DAX1 (NR0B1) inhibitors, primary screen, cell-based, HEK293, Gal4-DAX1, luciferase luminescence; inhibition, % at 6.75 µM; AID 504766, 2011; HEK293 Gal4-DAX1 luciferase reporter; 340,000 tested, 0.99% active;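 active = inhibition above the mean over all tested compounds plus 3 SD, cut at about 4.2% in these data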;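 also: inhibition shows as a rise in luminescence from relieved DAX1 repression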
Target sequence (P51843 207-470 limits assumed): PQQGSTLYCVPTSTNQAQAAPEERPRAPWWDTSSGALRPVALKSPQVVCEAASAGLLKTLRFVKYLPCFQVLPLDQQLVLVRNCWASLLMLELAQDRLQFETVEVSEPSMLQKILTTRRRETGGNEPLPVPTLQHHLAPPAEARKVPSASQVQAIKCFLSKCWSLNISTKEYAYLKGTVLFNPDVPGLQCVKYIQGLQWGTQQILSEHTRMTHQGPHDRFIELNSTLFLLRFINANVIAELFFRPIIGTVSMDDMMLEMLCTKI
ssDAF12 agonist – S. stercoralis DAF-12 nuclear receptor activators, primary screen, cell-based, luminescence, HEK293, GRIP1 co-expression, lit1-tk-luc | Nuclear hormone receptor DAF-12 (Strongyloides stercoralis) | HEK293 ssDAF-12/GRIP1 lit1-tk-luc reporter; % of 3 µM dafachronic acid response | 370,000 tested, 1% active | activation, % at 6.8 µM;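 active = activation above the mean over all tested compounds plus 3 SD, cut at about 0.9% in these data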
Of the large screens only hits and unclear results are named; the others gave an inactive call. Only some compounds are listed: those with a hit (about 4.1% of all), similar ones and a draw of the others.

O=c1c2ccccc2nnn1COc1cccc2ccccc12	ssDAF12 agonist 1.1
CCN1CCN(C(=S)c2ccc(O)cc2)CC1	DAX1 inh-2 7.5
COc1ccccc1NC(=O)c1ccc(COc2ccc3c(c2)CCC3)cc1	none
O=C(CN1CCN(Cc2ccc(F)cc2)CC1)Nc1nc2ccccc2s1	none
CC(=O)N1CCc2cc(S(=O)(=O)N3CCOCC3)ccc21	DAX1 inh-2 4.6
C[C@@H]1OC(c2ccccc2)N(C)[C@H]2C[C@H]3c4[nH]c5cccc(-c6ccccc6)c5c4CCN3C[C@@H]12 (stereo not given in full)	none (no result: DAX1 inh-2)
COC(=O)[C@]12C[C@H](CC(=O)N3CCSCC3)C(=O)N(Cc3ccco3)C1=C[C@H](C1CCCC1)O[C@@H]2C	none (no result: DAX1 inh-2)
Cc1ccc(-c2cc(-c3nnc(SCc4cccc5ccccc45)n3N)[nH]n2)cc1	none (no result: DAX1 inh-2)
CC(C)c1ccc(/C=N/NC(=O)c2c(Cl)cnn2C)cc1	hgDAF12 agonist 13
CCN(CC)c1ccc(C=C2C(=O)OC(C)(C(C)(C)C)OC2=O)cc1 (stereo not given)	DAX1 inh-2 4.9
O=c1c2ccccc2oc2ccc(NCCCn3ccnc3)cc12	hgDAF12 agonist 11, DAX1 inh-1 4.0, ssDAF12 agonist 1.8
COc1cccc(N(C)C(=O)[C@@H](C2CC2)[C@@H](O)c2ccc(C(C)=O)cc2)c1	none (no result: DAX1 inh-2)
CN1CCCN(C(=O)CN2C(=O)CC(C)(C)S(=O)(=O)c3ccccc32)CC1	none (no result: DAX1 inh-2)
O=C(/C(=C\c1ccccc1)c1nc2ccccc2[nH]1)c1ccc(Cl)cc1	hgDAF12 agonist 11
Cc1ccc(S(=O)(=O)N2CCN(c3nc(CN4CCCC4)nc4sc(C)c(C)c34)CC2)cc1	none
CN(C)CCOC(=O)C12CC3(C)CC(C)(CC(C)(C3)C1)C2	none
COc1ccc(S[C@]2(C(=O)N3CCOCC3)CC(=O)N(C(=O)Nc3ccc(C)c(Cl)c3)[C@@H]2c2ccc(OC)cc2)cc1	none (no result: DAX1 inh-2)
CCCC(=O)Nc1cccc(-c2nc3ccccc3o2)c1	none
COc1cc2c(c(OC)c1OC)C1(CCCCC1)CC2NS(=O)(=O)C(C)C (stereo not given)	none (no result: DAX1 inh-2)
Cn1nc(-c2ccccc2)nc1-c1ccccc1	hcDAF12 agonist 6.3
CS(=O)(=O)c1ccc2nc(NC(=O)c3ccc(S(=O)(=O)NCC4CCCO4)cc3)sc2c1 (stereo not given)	DAX1 inh-2 5.4
COC(=O)[C@@]12CCCCC3=C1N(CCC3)C(=O)[C@H]2CC(=O)N1CCN(C(=O)C2CC2)CC1	none (no result: DAX1 inh-2)
COc1ccc(C(=O)/C=C/Nc2cc(C)on2)cc1	hgDAF12 agonist 12
Fc1ccc(C2CC(c3ccco3)=Nc3ccccc3S2)cc1 (stereo not given)	DAX1 inh-2 7.0
O=C(O)CCNC(=O)OCC1c2ccccc2-c2ccccc21	none
CCOC(=O)C1(Cc2cccc(OC)c2)CCCN(C(=O)CNC(C)=O)C1 (stereo not given)	hgDAF12 agonist 13
COc1ccc(/C(C#N)=C/c2ccccn2)cc1	hgDAF12 agonist 12
CCc1ccc(NC(=O)C(=S)NC2CCCCC2)cc1	none
O=C(Nc1cccc(S(=O)(=O)N2CCOCC2)c1)c1cnn2c(C(F)F)cc(-c3ccccc3)nc12	DAX1 inh-2 5.0
O=S1(=O)c2ccc(N3CCCC3)cc2Oc2ccccc2CN1Cc1cn(Cc2ccc(Cl)cc2)nn1	none (no result: DAX1 inh-2)
O=C(NCc1ccc(F)cc1)c1ccc2c(=O)n3c(nc2c1)CCCCC3	DAX1 inh-2 5.0
CCC(C)(C)C(=O)Nc1nnc(CCc2ccccc2)s1	hgDAF12 agonist 11, DAX1 inh-2 4.7
Cc1cccc2c(C(=O)O)c3c(nc12)CCCCC3	none
CCOC(=O)/C(C#N)=C/C=C1/C=CC=CN1C	DAX1 inh-2 5.7
Cc1cc(NC(=O)CSc2nnc(Cc3ccccc3)o2)no1	DAX1 inh-2 5.1
O=C(NCCCn1ccnc1)c1cc2cc([N+](=O)[O-])ccc2oc1=O	DAX1 inh-2 4.2
CC(C)CCNC(=O)C(=O)Nc1ccccc1	hgDAF12 agonist 13
Cc1cccc2sc(NNC(=O)c3cc(=O)c4ccccc4o3)nc12	hcDAF12 agonist 6.0, ssDAF12 agonist 1.4
OC(c1cccs1)(c1cccs1)C1C[N+]2(CF)CCC1CC2 (stereo not given)	hcDAF12 agonist 5.8
Cc1occc1-c1nnc(SCC(=O)N2CCN(c3ncccn3)CC2)n1-c1ccccc1	none (no result: DAX1 inh-2)
COc1ccc(-n2c(SCC(=O)Nc3ccc(S(=O)(=O)Nc4nccs4)cc3)nnc2-c2ccco2)cc1	none (no result: DAX1 inh-2)
CCN(CC)c1c2c(nc3ncnn13)CCCC2	none (no result: DAX1 inh-2)
COc1cc(/C=N/Nc2ccc(C(=O)O)cc2)cc(OC)c1OC	DAX1 inh-2 4.3
COc1cccc(OC)c1C(=O)NNC(=O)c1cccc(COc2ccc3c(c2)CCC3)c1	hgDAF12 agonist 12
CC(=O)CC[C@H]1CC[C@]2(CCCN(C(=O)C(C)(C)C)C2)O1	ssDAF12 agonist 2.2 (no result: DAX1 inh-2)
CCCCOCCCNC(=O)C[C@@H]1C(=O)N(Cc2ccc(OC)cc2)C2=CCN(C(=O)OC(C)(C)C)C[C@]21C(=O)OCC	none (no result: DAX1 inh-2)
Oc1ccccc1C=NN=CC=Cc1ccccc1	none
CC1CCN(C(=O)CSCC(=O)Nc2nc(-c3cccs3)cs2)CC1	none
Cc1cc(C)c2c(N)c(C(=O)N/N=C/c3ccccc3)sc2n1	DAX1 inh-2 8.7
O=C(O)c1cc(S(=O)(=O)NC(Cc2c[nH]c3ccccc23)C(=O)O)ccc1Cl (stereo not given)	hcDAF12 agonist 5.9, ssDAF12 agonist 0.9
C[C@@H]1ON(C)[C@H]2C[C@H]3c4cc(N5CCCCC5)ccc4CCN3C[C@@H]12	none (no result: DAX1 inh-2)
Fc1cccc(F)c1Cn1ccc2ccc(-c3ccc4ccn(Cc5c(F)cccc5F)c4c3)cc21	none (no result: DAX1 inh-2)
O=C(C1CCCN1S(=O)(=O)c1ccc(Br)s1)N1CCN(c2ccccc2)CC1 (stereo not given)	none (no result: DAX1 inh-2)
Clc1ccc(Cn2c(/C=C/c3ccco3)nc3ccccc32)cc1	none
CCCN(CC(=O)Nc1ccccc1C)C(=O)c1ccc(Cl)c(S(=O)(=O)N2CCCC2)c1	DAX1 inh-2 5.3
COC(=O)NNC(=O)c1ccccc1OC	hcDAF12 agonist 6.2
Cc1ccc(CN2CCCCC(NC(=O)c3ccc(C)cc3)C2=O)cc1 (stereo not given)	none (no result: DAX1 inh-2)
